The list is not random: actives were taken first. Their share in the collection is about 6.4%.
Luc counter = Counterscreen for Luciferase (Kinase-Glo TM) Inhibition. Luciferin 4-monooxygenase (Photuris pensylvanica), Q27757. Kinase-Glo luciferase, ATP luminescence, 8 min. Potency, µM (highest dose often 38.3 µM), inactives show at the highest dose activity change, negative = inhibition, most hits filed as inhibitors. 200,000 tested, 0.28% active; also: nearly all actives have a fitted effect of over 60% in size
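Kinase-Glo luciferase light output from ATP and luciferin was measured with 10 uM ATP, within the enzyme's linear range. Buffer: 50 mM imidazole pH 7.2, 50 mM KCl, 7 mM MgCl2, 0.01% Tween 20, 0.05% BSA; luminescence read after 8 min at ambient temperature.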
RORg inh = qHTS for inhibitors of ROR gamma transcriptional activity; Nuclear receptor ROR-gamma (Mus musculus), P51450; Drosophila S2 Gal4-RORgamma UAS-luciferase reporter, 20 h; Potency, µM (titrated, usually from 53.6 µM), for the others: at the highest dose activity change, negative = inhibition, actives largely listed as inhibitors; 310,000 tested, 5.4% active; also: nearly all actives have a fitted effect of over 60% in size
Target sequence (P51450 whole entry, looked up, the tested form may be a part): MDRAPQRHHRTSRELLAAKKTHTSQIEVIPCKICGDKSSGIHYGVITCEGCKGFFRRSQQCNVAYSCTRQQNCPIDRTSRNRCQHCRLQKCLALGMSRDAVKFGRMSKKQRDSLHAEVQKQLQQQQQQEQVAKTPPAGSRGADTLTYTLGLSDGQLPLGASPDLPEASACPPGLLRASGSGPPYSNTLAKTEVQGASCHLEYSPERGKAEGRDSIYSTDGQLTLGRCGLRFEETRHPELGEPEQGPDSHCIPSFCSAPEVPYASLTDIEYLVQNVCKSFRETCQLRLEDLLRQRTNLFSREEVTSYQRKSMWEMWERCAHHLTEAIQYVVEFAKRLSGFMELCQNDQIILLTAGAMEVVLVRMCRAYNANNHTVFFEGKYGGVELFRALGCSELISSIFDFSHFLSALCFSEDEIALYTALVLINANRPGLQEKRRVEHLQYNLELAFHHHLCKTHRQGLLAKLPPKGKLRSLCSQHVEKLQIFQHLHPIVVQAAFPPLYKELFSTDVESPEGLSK
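Compounds are pin-transferred onto Drosophila Schneider cells expressing a copper-inducible Gal4–ROR gamma transactivation domain fusion. After 1 hr, copper sulfate is added to 700 uM final; luciferase is read 20 hr later.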
VP16 counter = VP16 counterscreen qHTS for inhibitors of ROR gamma transcriptional activity; Drosophila S2 Gal4-VP16 UAS-luciferase, luminescence, 20 h; Potency, µM (doses to about 53.6 µM), for the others: at the highest dose activity, negative = inhibition, usual class: inhibitors; 310,000 tested, 3.5% active; AID 2546, 2010;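 also: Gal4-VP16 expression switched on by copper sulfate through the metallothionein promoter; nearly all actives have a fitted effect of over 50% in size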
* = called active by the depositor; [ ] = another dose, or the depositor's remark. Calls follow the shape of the dose curve; as a rule, active = well fitted curve in the direction sought with a large enough effect; inconclusive = small, poorly fitted or top-dose-only effect, or another doubt; inactive = no such curve, though single readings can be large; an effect the other way counts as inactive or inconclusive. % is scaled to controls: 0 for no effect and ±100 for the full control effect; potency is read from the fitted curve at half-maximal effect.

Results for CCn1cc(C2=NC(C)CO2)c2ccccc21 (stereo not drawn) ?
Luc counter: -1.5%; RORg inh: 10µM*; VP16 counter: -27.9%

How did COC(=O)C1=C(C(=O)OC)[C@@H]2Nc3ccccc3[C@@]23C[C@@H](C(=O)OC)N(S(=O)(=O)c2ccc(OC)cc2)C3=N1 do in these assays?
Luc counter: -6.0%[7.66 µM]

Results for Cc1ccc(OCCSc2ncnc3sc(C)c(C)c23)cc1C ?
RORg inh: 11.2µM*; VP16 counter: -14.6%

What do the screens show for `COc1cc(N/N=C/c2ccccc2O)ncn1`?
Luc counter: -3.4%; RORg inh: 7.08µM*; VP16 counter: 7.08µM*

How did COc1ncnc2c1sc1nc(-c3ccccc3)c3c(c12)CCCC3 do in these assays?
Luc counter: -1.6%; RORg inh: 1.9%; VP16 counter: -8.2%

How did N#Cc1ccc(/C=C/C(=O)c2cccnc2)cc1 do in these assays?
Luc counter: 0.5%; RORg inh: 7.94µM*; VP16 counter: inconclusive

What do the screens show for `c1ccc2c(N3CCOCC3)nc(-c3ccncc3)nc2c1`?
Luc counter: 1.2%; RORg inh: 23.5%; VP16 counter: -16.2%

Results for COc1cccc(N/C(=N/C(=S)Nc2ccc(C)cc2C)Nc2nc(C)cc(C)n2)c1 ?
RORg inh: 1.26µM*; VP16 counter: 3.16µM*

Results for COc1ccc(OCc2cc(C(=O)N3CCCC(CO)C3)no2)c2ccccc12 (stereo not drawn) ?
RORg inh: 0.0%; VP16 counter: 17.0%

How did O=c1[nH]c(CSc2ccccn2)nc2c1oc1ccccc12 do in these assays?
Luc counter: -18.0%; RORg inh: inconclusive; VP16 counter: inconclusive

What do the screens show for `COC(=O)CN1C(=O)[C@H]2[C@@H](c3ccc(C)o3)N3C(=O)CN(CC4CC4)C(=O)[C@@]3(C)[C@H]2C1=O`?
RORg inh: 5.1%; VP16 counter: -3.9%

Results for CC1(C)CC(C)(c2ccc(O)cc2O)N(c2cccc(Cl)c2)C(=S)N1 (stereo not drawn) ?
Luc counter: 0.4%; RORg inh: inconclusive; VP16 counter: -7.9%

How did Brc1cc2c(cc1CSc1ncccn1)OCO2 do in these assays?
RORg inh: 14.7%; VP16 counter: -16.8%

Results for CC(=O)c1c(C)[nH]c(C(=O)CSc2nc3ccccc3n2C)c1C ?
RORg inh: 16.8%; VP16 counter: inconclusive

Results for COc1ccc(-c2ccc(-c3noc(-c4cccc(OC)c4)n3)c(OC)n2)cc1 ?
Luc counter: -0.4%; RORg inh: 0.355µM*; VP16 counter: inconclusive

How did COc1ccc(-c2nc(SCC(=O)NC3CCCCC3)n[nH]2)cc1 do in these assays?
RORg inh: 6.7%; VP16 counter: 4.9%

What do the screens show for `CCCCCC(=O)N=Nc1c(O)[nH]c2ccc([N+](=O)[O-])cc12`?
Luc counter: -1.4%; RORg inh: -3.4%; VP16 counter: -3.7%

How did Oc1ccccc1N=Nc1ccccc1O do in these assays?
Luc counter: -2.0%; RORg inh: 1.41µM*; VP16 counter: -23.8%

Results for NC(=S)NNc1c(F)c(F)c(F)c(F)c1F ?
Luc counter: -1.1%; RORg inh: 12.6µM*; VP16 counter: inconclusive

What do the screens show for `O=C(CSc1ccc(Cl)cc1)N/N=C/c1ccc([N+](=O)[O-])o1`?
RORg inh: -20.5%; VP16 counter: inconclusive

What do the screens show for `Cc1ccc(CS(=O)(=O)c2ncc(Cl)c(C(=O)Nc3ccc(OC(F)F)cc3)n2)cc1`?
RORg inh: -95.8%; VP16 counter: inconclusive

Results for CCOC(=O)Cc1cnc(NC(=O)CSc2nc(C(C)C)cc(=O)[nH]2)s1 ?
RORg inh: -5.0%; VP16 counter: -4.1%

What do the screens show for `COc1ccc(-c2nnc(-c3ccccc3O)o2)cc1`?
RORg inh: inconclusive; VP16 counter: 12.6µM*

How did O=C(CSCCO)Nc1ccc([N+](=O)[O-])cc1 do in these assays?
Luc counter: -3.0%; RORg inh: 2.3%; VP16 counter: 1.1%

Results for CC1(C)Cc2nc3oc4c(SCC(N)=O)ncnc4c3cc2CO1 ?
RORg inh: -4.2%; VP16 counter: 2.2%

How did O=C(COc1ccc2c3c(c(=O)oc2c1)CCCC3)N1C[C@H]2C[C@@H](C1)c1cccc(=O)n1C2 do in these assays?
RORg inh: 3.0%; VP16 counter: 2.3%

Results for CCOC(=O)c1cccnc1NC(=O)c1ccccc1 ?
Luc counter: -0.6%; RORg inh: -19.7%; VP16 counter: -12.3%

Results for COc1cc(O)c(C(=O)c2ccccc2)cc1O ?
Luc counter: -0.3%; RORg inh: 12.6µM*; VP16 counter: inconclusive

Results for O=C1CS/C(=N/N=C2CCCC2)N1 ?
Luc counter: 14.0%; RORg inh: 7.94µM*; VP16 counter: inconclusive

Results for COC(=O)C(NS(=O)(=O)CCl)C(C)C (stereo not drawn) ?
RORg inh: 4.5%; VP16 counter: -0.3%

How did COc1ccc(C2=NOC3(CC(=O)N(c4ccc(F)cc4)C3=O)C2)cc1 (stereo not drawn) do in these assays?
RORg inh: 10.6%; VP16 counter: -6.4%

How did O=C(NC(=S)Nc1ccc(F)cc1)c1ccc2c(c1)OCCO2 do in these assays?
Luc counter: -4.2%; RORg inh: 7.08µM*; VP16 counter: inconclusive

How did CCOc1ccc(NC(=S)NNC(=O)CC(C)O)cc1 (stereo not drawn) do in these assays?
Luc counter: -0.9%; RORg inh: -15.5%; VP16 counter: 1.5%

Results for Cc1nnc(SCC(=O)Nc2cccc(Cl)c2)n1CC1CCCO1 (stereo not drawn) ?
RORg inh: -12.7%; VP16 counter: -7.3%

Results for COc1ccc(NC(=O)c2cc([N+](=O)[O-])ccc2O)cc1 ?
Luc counter: 7.94µM*; RORg inh: 2.24µM*; VP16 counter: 2.82µM*

Results for CCOc1ccc(NC(=S)N=Nc2c(O)[nH]c3ccccc23)cc1 ?
Luc counter: -3.5%; RORg inh: 2.24µM*; VP16 counter: 5.01µM*

Results for CCC1=C(OC(=O)N(CC)CC)N2C(=O)OC(=NCCOC)[C@]2(C)[C@H]2C1=CC[C@H]1C(=O)N(CC)C(=O)[C@H]12 ?
Luc counter: -6.3%; RORg inh: 1.3%; VP16 counter: 1.5%

Results for O=C(Nc1ncc(Cc2cc(Cl)ccc2Cl)s1)c1ccc([N+](=O)[O-])cc1 ?
Luc counter: -3.9%; RORg inh: 1µM*; VP16 counter: 4.47µM*

What do the screens show for `CN(CCCNC(=O)CCC(=O)N1CCOc2ccc(Cl)cc21)Cc1ccccc1`?
RORg inh: -0.5%; VP16 counter: 8.6%

What do the screens show for `Cn1c(C(=O)O)c(CC(=O)Nc2ccc3c(c2)OCCO3)c2ccccc21`?
Luc counter: 2.9%; RORg inh: 18.9%; VP16 counter: 0.6%

How did COCCNC(=S)NCc1cccs1 do in these assays?
Luc counter: -0.3%; RORg inh: -33.3%; VP16 counter: 4.9%

Screening data: PubChem BioAssay, National Center for Advancing Translational Sciences (NCATS)
